Here are results for 25 molecules from PubChem BioAssay (Tox21).

A number with no mark means an inactive call. Records with an inconclusive call do not appear. Activity calls are given as the source filed them. Unless noted, calls follow the shape of the dose curve; as a rule, active = well fitted curve in the direction sought with a large enough effect in the repeat runs; inconclusive = weak or mixed curves; inactive = no such curve, though single readings can be large; an effect the other way counts as inactive or inconclusive.

Test [1] in a line: qHTS assay to identify small molecule antagonists of the androgen receptor (AR) signaling pathway using the MDA cell line in the presence of 0.5 nM R1881 - cell viability counter screen (AID 1259242). Also: nearly all actives have a fitted effect of over 45% in size. The method in brief: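 Concentration-response screen of compounds for toxicity in MDA-kb2 reporter cells: 16 hr at 37C with 0.5 nM R1881, endpoint live-cell protease fluorescence measured in the reporter wells.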

A short description of test [2]: qHTS assay to identify small molecule HDAC inhibitors (AID 1259364).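 Also: wild-type HCT-116 cells with endogenous class I/II HDAC activity; top concentration of the series differs between compounds; nearly all actives have a fitted effect of over 45% in size.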 The method in brief:
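Screening used wild-type human colon HCT-116 cells incubated overnight, dosed with compounds for 2 hours, and assayed with a homogeneous luminogenic HDAC I/II reagent for 30 minutes at room temperature.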

Test [3] can be described thus: qHTS assay to identify small molecule HDAC inhibitors - cell viability counter screen (AID 1259365). Also: series mostly up to about 92 µM; nearly all actives have a fitted effect of over 50% in size. The method in brief: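 Cytotoxicity was gauged in wild-type HCT-116 cells after a brief 2hr treatment with DMSO-dissolved compounds at 37C and 5% CO2, using CellTiter-Glo luminescence developed for 30min at room temperature.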
The nature of test [4]: qHTS assay to identify small molecule agonists of the sonic hedgehog signaling (Shh) pathway - cell viability counter screen (AID 1259366). Also: nearly all actives have a fitted effect of over 50% in size. Also: potency is read from the fitted curve at half-maximal effect. The method in brief: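 Stable Gli1-Luc NIH/3T3 clone, 2,000 cells/well. Compound exposure 24hr at 37C. Read-out: CellTiter-Fluor fluorescence.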
The nature of test [5]: qHTS assay to identify small molecule antagonists of the sonic hedgehog signaling (Shh) pathway - cell viability counter screen (AID 1259367). Also: nearly all actives have a fitted effect of over 55% in size. Also: potency is read from the fitted curve at half-maximal effect. The method in brief: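 Viability was read by CellTiter-Fluor fluorescence in the same wells, reagent added 23 hr into compound treatment and incubated 1 hr at 37C. The 3T3 Gli1-Luc reporter cells (2,000/well) received conditioned medium after compound and ran 24 hr.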

A short description of test [6]: qHTS assay to identify small molecule agonists of the sonic hedgehog signaling (Shh) pathway (AID 1259368; calls by dose curve;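 also: NIH/3T3-derived 3T3Gli1-Luc cells carrying a stable Gli1-driven firefly luciferase reporter; series mostly up to about 92 µM; nearly all actives have a fitted effect of over 15% in size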). The method in brief:
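Hedgehog pathway agonism scored by increased firefly luciferase luminescence in 3T3Gli1-Luc cells treated 24 hr at 37 C; detection used a 30 min room-temperature reagent incubation.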

The target in test [7] is Estrogen receptor (Homo sapiens) (UniProt P03372). The experiment in a line: qHTS assay to identify small molecule antagonists of the estrogen receptor alpha (ER-alpha) signaling pathway using the BG1 cell line in the presence of 0.1 nM 17-beta-estradiol (AID 1259244). Also: nearly all actives have a fitted effect of over 50% in size. The method in brief: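 Compounds were tested against 0.1 nM (final) 17beta-estradiol in VM7Luc4E2 cells, which express full-length ER-alpha and an ERE-luciferase reporter; luminescence was recorded following 22 h exposure.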
Estrogen receptor (Homo sapiens), sequence (P03372 whole entry, looked up): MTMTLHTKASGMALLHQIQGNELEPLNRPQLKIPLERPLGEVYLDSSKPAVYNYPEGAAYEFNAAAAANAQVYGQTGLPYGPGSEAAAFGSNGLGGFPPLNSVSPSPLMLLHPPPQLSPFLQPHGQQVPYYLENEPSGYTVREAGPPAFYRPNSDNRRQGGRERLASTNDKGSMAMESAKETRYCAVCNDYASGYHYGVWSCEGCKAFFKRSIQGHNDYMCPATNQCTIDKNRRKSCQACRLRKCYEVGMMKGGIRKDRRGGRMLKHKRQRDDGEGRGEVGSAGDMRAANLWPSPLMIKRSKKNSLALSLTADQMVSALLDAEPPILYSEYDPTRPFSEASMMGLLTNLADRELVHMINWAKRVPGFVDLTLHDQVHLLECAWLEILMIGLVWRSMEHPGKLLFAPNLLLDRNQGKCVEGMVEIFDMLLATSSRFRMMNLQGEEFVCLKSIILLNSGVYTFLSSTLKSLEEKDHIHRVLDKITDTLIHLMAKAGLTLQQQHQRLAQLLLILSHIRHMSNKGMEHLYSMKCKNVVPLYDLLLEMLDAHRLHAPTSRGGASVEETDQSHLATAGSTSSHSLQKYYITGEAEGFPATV

Test [8] can be described thus: qHTS assay to identify small molecule antagonists of the sonic hedgehog signaling (Shh) pathway (AID 1259369; calls by dose curve; also: nearly all actives have a fitted effect of over 45% in size). The method in brief: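 NIH/3T3 stable Gli1-Luc clone, 2,000 cells/well, 4hr settle; cpd + conditioned medium 24hr; Luc reagent 30min RT; luminescence.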
Test [9] can be described thus: qHTS assay to identify small molecule phospholipidosis (PLD) inducers (AID 1259344; active = well fitted curve in the direction sought with a large enough effect; an effect the other way counts as inactive or inconclusive). The method in brief: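 Phospholipid accumulation was scored by imaging: fixed, Hoechst-counterstained HepG2 cells stained with LipidTOX Red after 24 h compound exposure at 37 C. Read-outs were pit count and pit intensity per well or per cell, with amiodarone and DMSO controls.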
% is scaled to controls: 0 for no effect and ±100 for the full control effect.

As for `CC(C)CC(C)CC(C)CC(C)COC(=O)c1ccccc1C(=O)OCC(C)CC(C)CC(C)CC(C)C` (configuration not stated), the result in test [1], in test [3] and in test [6] was inactive. In addition, the Potency entry in test [2], in [4] and in [5] was “inactive” in each case.

As to `CCCCCCCCSCC`, the result in test [1] and in test [3] was inactive. The Potency entry in test [7], in test [2], in [4], in test [5] and in test [8] was “inactive” throughout.

Take `O=C(NCC(O)CO)c1c(I)c(C(=O)NCC(O)CO)c(I)c(N(CCO)C(=O)CO)c1I` (configuration not stated): the result in test [1], in test [9], in test [3] and in [6] was inactive. For the same molecule, the Potency entry in [2], in [4], in test [5] and in test [8] was “inactive” in each case.

With `CN=C(NC#N)Nc1ccc(C2=NNC(=O)CC2C)cc1` (configuration not stated), the outcome in test [1], in test [9], in test [3] and in [6] was inactive. The Potency entry in [2], in test [4], in test [5] and in [8] was “inactive” throughout.

On to `CCCCCCOc1ccccc1C(N)=O`, for which the result in test [1], in test [9], in test [3] and in test [6] was inactive. The Potency entry in test [4] and in [5] was “inactive” each time.

Take `CC(C)C(=O)OCc1cccc(OC(=O)[C@@H]2N3C(=O)[C@@H](NC(=O)Cc4ccccc4)[C@H]3SC2(C)C)c1`: the outcome in test [1] and in [6] was inactive. The Potency entry in [7], in test [2], in [4], in test [5] and in test [8] was “inactive” each time.

On to `C=CC(OCC)OCC`, for which the outcome in test [1], in test [3] and in test [6] was inactive. Moreover, the Potency result in [2], in [4] and in [5] was “inactive” each time.

`O=C(NCCN1CCOCC1)c1ccc(Cl)cc1`: the result in test [1], in test [9], in [3] and in [6] was inactive. The Potency entry in test [2], in test [4], in test [5] and in [8] was “inactive” in each case.

Turning to `COc1ccc(OC)c(Cl)c1`, the outcome in [1], in test [3] and in test [6] was inactive. The Potency entry in test [2], in test [4], in [5] and in test [8] was “inactive” each time.

For `COc1ccc(C2CNC(=O)C2)cc1OC1CCCC1` (configuration not stated), the outcome in test [1], in test [9], in test [3] and in [6] was inactive. Moreover, the Potency result in test [2], in test [4] and in test [5] was “inactive” throughout.

Turning to `CC(C)CCCCOC(=O)c1ccccc1C(=O)OCCCCC(C)C`, the result in [1], in test [3] and in test [6] was inactive. Also, the Potency entry in test [2], in test [4], in [5] and in test [8] was “inactive” in each case.

On to `Cc1ccc2ccc(Cl)cc2n1`, for which the result in test [1] and in test [3] was inactive. Also, the Potency result in test [7], in test [2], in test [4], in test [5] and in test [8] was “inactive” in each case.

In the case of `CC(=O)N[C@@H](CCC(=O)O)C(=O)O`, the result in test [1], in test [9] and in test [3] was inactive. Moreover, the Potency entry in test [2], in test [4], in [5] and in [8] was “inactive” throughout.

For `CCCCC(CC)COCCO` (configuration not stated), the result in [1] and in [3] was inactive. In addition, the Potency result in [7], in [2], in [4], in [5] and in test [8] was “inactive” each time.

For `CCCCCCCCCCl`, the result in test [1] and in test [3] was inactive. Also, the Potency result in test [2], in test [4] and in test [5] was “inactive” throughout.

In the case of `CCO[Si](CCCS)(OCC)OCC`, the result in test [1], in [3] and in test [6] was inactive. Besides, the Potency result in [2], in test [4] and in test [5] was “inactive” in each case.

For the molecule `COc1ccc2c(c1OC)C(=O)O[C@@H]2[C@H]1c2c(cc3c(c2OC)OCO3)CCN1C`, the result in test [1], in test [9], in test [3] and in test [6] was inactive. For the same molecule, the Potency entry in test [2] is “inactive”. In addition, the Potency in test [4] was 2110 nM (active); in test [5] it was 3350 nM (active).

As for `CN(C)c1ccc(C=O)cc1`, the outcome in [1], in test [3] and in test [6] was inactive. Moreover, the Potency result in [7], in [4], in test [5] and in test [8] was “inactive” each time.

For `FC(F)(F)c1ccccc1-n1ccnc1`, the outcome in test [1], in test [9] and in test [3] was inactive. The Potency result in test [2], in [4], in [5] and in test [8] was “inactive” each time.

`CC(C)(C)NC(N)=O`: the result in [1] and in test [3] was inactive. Also, the Potency result in test [7], in [2], in [4], in test [5] and in test [8] was “inactive” throughout.

On to `CC1=C(C(=O)O)N2C(=O)[C@@H](NC(=O)[C@H](N)c3ccc(O)cc3)[C@H]2SC1`, for which the result in [1], in test [9], in test [3] and in test [6] was inactive. The Potency entry in test [2], in test [4], in [5] and in test [8] was “inactive” each time.

In the case of `NCCN1CCOCC1`, the result in [1] and in test [3] was inactive. Besides, the Potency result in [2], in test [4] and in [5] was “inactive” throughout.

In the case of `CC1COc2ccccc2N1` (configuration not stated), the result in [1], in test [3] and in [6] was inactive. The Potency result in test [2], in [4], in [5] and in [8] was “inactive” each time.

On to `N[C@@H](COP(=O)(O)O)C(=O)O`, for which the viability change, negative = cytotoxic is 4.56% [at 19 µM] in [1], -4.16% [at 19 µM] in [4] and 5.61% [at 19 µM] in test [5]. In addition, in [9], the outcome was inactive. For the same molecule, the results for the activity change, negative = inhibition in test [2] and in [8] were -0.0158% [at 19 µM] and 28.3% [at 19 µM], respectively. In test [3], the activity change, negative = cytotoxicity was 0.384% [at 19 µM]. For the same molecule, the activity change in [6] was -1.5% [at 18.9 µM].

In the case of `Nc1nnc(-c2cccc(Cl)c2Cl)c(N)n1`, the outcome in test [1], in test [9] and in test [3] was inactive. For the same molecule, the Potency result in test [2], in test [4], in [5] and in [8] was “inactive” each time.
